This is an account of results in PubChem BioAssay AID1362 (SRMLSC, 2008).

The structures appear in SMILES notation. Out of some 190,000 compounds screened, about 4,000 (2.1%) were called active. Rule as the data show it: active = inhibition above about 58%; inactive = the rest, inconclusive results apart; tested in S. cerevisiae. The full list was thinned out, with actives kept by preference.

A short description of this assay: growth inhibition of WT strain, primary screen, mitochondrial fusion inhibitor project, WT and mutant strains, chemical genetic (AID 1362). Particulars: mitochondrial fusion phenotypic screen, at 10 µM.
Where [1] appears, read: WT strain, growth inhibition, stronger effect = higher value.

On to `CCc1cccc2c(=O)c(C(=O)NCCCOC)c[nH]c12`, for which the inhibition was 4.61% (inactive) under setting [1] and 8.59% (mutant strain inhibition).

For the compound `O=C(Nc1ccccc1)Nc1nc2ccccc2s1`, the inhibition is -5.57% (inactive) under setting [1] and -20.5% (mutant strain inhibition).

With `CCOC(=O)N1CCN(S(=O)(=O)c2cc(Br)cc3c2N(C(=O)C2CC2)CC3)CC1`, the inhibition runs as follows: under setting [1], -4.28% (inactive); (mutant strain inhibition) 4.16%.

As to `CCCNC(=O)c1ccccc1NC(=O)CSCc1ccc(OC)cc1`, the inhibition was 72.9% (active) under setting [1] and 19.6% (mutant strain inhibition).

Turning to `O=[N+]([O-])c1ccc(F)cc1Oc1nc(-c2cccnc2)nc2ccccc12`, the inhibition is 2.1% (inactive) under setting [1] and 3.69% (mutant strain inhibition).

On to `CC1(C)C2CCC1(C)C(OC(=O)c1ccc(O)cc1)C2` (centres undefined), for which the inhibition was 94.2% (active) under setting [1] and 81.9% (mutant strain inhibition).

With `COc1ccc2[nH]c(C)c(CCN(Cc3cccs3)C(=S)Nc3ccccc3OC)c2c1`, the inhibition under setting [1] is 10.9% (inactive) and the inhibition (mutant strain inhibition) turned out to be 3.89%.

Consider `COCCN(C(=S)Nc1ccccc1OC)C1CCN(C(C)C)CC1`, for which the inhibition under setting [1] was -3.78% (inactive) and the inhibition (mutant strain inhibition) was -1.71%.

On to `O=S(=O)(NCc1ccccc1)c1ccc(S(=O)(=O)N2CCCC2)cc1`, for which the inhibition runs as follows: under setting [1], 5.86% (inactive); (mutant strain inhibition) -0.28%.

For the compound `COc1ccccc1NC(=S)NC(=O)C(C)C`, the inhibition under setting [1] is 48% (inactive) and the inhibition (mutant strain inhibition) came out at 2.93%.

Regarding `NC(=O)c1sc2nc3c(c(-c4ccccc4)c2c1N)CCC3`, the inhibition reads like this: under setting [1], -6.05% (inactive); (mutant strain inhibition) -18.6%.

On to `C/C(=C\C(=O)c1cccnc1)Nc1ccc(C)c(C)c1`, for which the inhibition under setting [1] was 21.1% (inactive) and the inhibition (mutant strain inhibition) is 23%.

As for `CCCN(CC(=O)Nc1ccc(OC)c(OC)c1)CC(=O)Nc1ccc(F)c(F)c1F`, the inhibition is 4.56% (inactive) under setting [1] and 28.4% (mutant strain inhibition).

Take `COC(=O)c1ccc(C2C3=C(Nc4nnnn42)c2ccccc2OC3)cc1` (centres undefined): the inhibition is, setting by setting: under setting [1], 98.5% (active); (mutant strain inhibition) -8.54%.

For `Cc1cc(C)cc(OCC(=O)NCc2cc(C)nc3ccccc23)c1`, the inhibition is, setting by setting: under setting [1], -2.23% (inactive); (mutant strain inhibition) 3.06%.

For the compound `COc1ccc(Br)cc1CN(C)CC(=O)Nc1cc(Cl)cc(Cl)c1`, the inhibition is 64.1% (active) under setting [1] and -2.55% (mutant strain inhibition).

For the compound `COc1cccc(-c2cnc(OC(C)(C)C)nc2OC(C)(C)C)c1`, the inhibition under setting [1] is 84.1% (active) and the inhibition (mutant strain inhibition) was determined as 27.8%.

In the case of `Cc1cccc(-n2cc(CN3CCN(C(=O)c4ncn[nH]4)CC3)c(-c3cccc(F)c3)n2)c1`, the inhibition by setting is: under setting [1], 10.2% (inactive); (mutant strain inhibition) -17.8%.

Consider `COc1ccc(OC)c(C(=O)CSc2nnc(-c3cccs3)o2)c1`, for which the inhibition is -7.87% (inactive) under setting [1] and -26.6% (mutant strain inhibition).

For `C/C(=N\NC(=S)NC(C)C)c1ccc(C(C)(C)C)cc1`, the inhibition under setting [1] is 70.2% (active) and the inhibition (mutant strain inhibition) came to 59%.

Regarding `CCn1c(=S)[nH]c2sc3c(c2c1=O)CCCCC3`, the inhibition is 44.5% (inactive) under setting [1] and 47.1% (mutant strain inhibition).

`CCOC(=O)C1(Cc2cccc(OC)c2)CCN(C(C)CC(C)(C)O)CC1` (centres undefined): the inhibition under setting [1] was -0.94% (inactive) and the inhibition (mutant strain inhibition) is 20.1%.

In the case of `c1n[nH]c(NCc2ccc3c(c2)OCO3)n1`, the inhibition was 76.9% (active) under setting [1] and 23% (mutant strain inhibition).

Take `COc1ccccc1C(c1nnnn1CC1CCCO1)N1CCN(c2ccccc2)CC1` (centres undefined): the inhibition is 24.2% (inactive) under setting [1] and -7.45% (mutant strain inhibition).

With `Cc1cccc(NC(=S)NCCN(C2CCCCC2)C2CCCC2)c1`, the inhibition is 6.36% (inactive) under setting [1] and -17.7% (mutant strain inhibition).

In the case of `Cc1cccc(NC(=S)Nc2ccc(Br)cc2)c1`, the inhibition runs as follows: under setting [1], -2.23% (inactive); (mutant strain inhibition) -3.76%.

As to `COc1ccc(C)cc1NC(=O)c1ccc(-c2ccc(C(C)=O)cc2)o1`, the inhibition under setting [1] was 15.7% (inactive) and the inhibition (mutant strain inhibition) amounted to 5.74%.

For the compound `COC(=O)C1=C(Nc2ccc(OC)cc2)C=C(C)C(C(=O)OC)C1c1ccc(C)cc1` (centres undefined), the inhibition is, setting by setting: under setting [1], 11.5% (inactive); (mutant strain inhibition) 5.72%.

For the compound `CC(=O)c1cccc(-n2nnnc2SCC(=O)NNC(=O)C2CCCCC2)c1`, the inhibition is 6.05% (inactive) under setting [1] and 12.8% (mutant strain inhibition).

For the compound `Cc1ccnc(N2CCC(C(=O)NC3CCCCCC3)CC2)n1`, the inhibition under setting [1] was -13.5% (inactive) and the inhibition (mutant strain inhibition) is -18.9%.

Turning to `Cc1nn(CCOc2ccc(Br)cc2)c(C)c1[N+](=O)[O-]`, the inhibition is 3.38% (inactive) under setting [1] and -3.33% (mutant strain inhibition).

`C/C(=N/NC(=O)c1ccc(Br)o1)c1ccc(C)o1`: the inhibition is, setting by setting: under setting [1], -7.01% (inactive); (mutant strain inhibition) -8.07%.

With `COc1ccc(C(=O)N2CC3(C)CC2CC(C)(C)C3)cc1OC` (centres undefined), the inhibition is -9.9% (inactive) under setting [1] and 6.2% (mutant strain inhibition).

In the case of `COCCn1c(CN(Cc2ccccc2)Cc2ccccc2)nc2c1c(=O)n(C)c(=O)n2C`, the inhibition runs as follows: under setting [1], 13% (inactive); (mutant strain inhibition) -1.28%.

In the case of `Cc1[nH]c2ccccc2c1/C=C(/C#N)C(=O)NC(C)C`, the inhibition runs as follows: under setting [1], -14% (inactive); (mutant strain inhibition) -5.17%.

Consider `COc1cc(/C=N/Nc2ccc(C)cc2)cc(Br)c1O`, for which the inhibition under setting [1] is 15.8% (inactive) and the inhibition (mutant strain inhibition) was 37.7%.

As to `COC(=O)C1=C(C)NC(=O)/C1=C/c1ccc(CNS(=O)(=O)c2ccc(C)cc2)o1`, the inhibition was -8.5% (inactive) under setting [1] and 0.18% (mutant strain inhibition).

Consider `Cc1ccc(SCCC(=O)OCC(=O)Nc2ncc(Cl)cc2Cl)cc1`, for which the inhibition was 2.29% (inactive) under setting [1] and 2.8% (mutant strain inhibition).

For `CCOc1cccc(/C=C/c2ccc3ccccc3n2)c1OC(C)=O`, the inhibition by setting is: under setting [1], 33% (inactive); (mutant strain inhibition) 25.6%.

For the compound `CCOC(=O)c1c(CN(C)C)n(-c2ccccc2)c2cc(Br)c(O)cc12`, the inhibition by setting is: under setting [1], 9.54% (inactive); (mutant strain inhibition) 7.76%.

As for `Cc1nc(N2CCN(c3ccccn3)CC2)c2c(C)c(C(=O)Nc3ccc(F)cc3)sc2n1`, the inhibition by setting is: under setting [1], 38.7% (inactive); (mutant strain inhibition) 11.3%.

As to `CCOC(=O)C1(C)NC(c2ccco2)C2C(=O)N(c3ccccc3)C(=O)C21` (centres undefined), the inhibition runs as follows: under setting [1], -2.53% (inactive); (mutant strain inhibition) -16.9%.

For `CCCCn1c(=S)[nH]c2ccccc2c1=O`, the inhibition was 4.59% (inactive) under setting [1] and 8.61% (mutant strain inhibition).

Regarding `O=C(Nc1ccc(Cl)cc1)c1ccsn1`, the inhibition was 12.9% (inactive) under setting [1] and 28% (mutant strain inhibition).

Regarding `COc1ccc(N2CCN(CCNC(=O)CCN3C(=O)COc4ccccc43)CC2)cc1`, the inhibition under setting [1] is -0.99% (inactive) and the inhibition (mutant strain inhibition) was found to be 42.7%.

With `CC(C)c1ccc2c(c1)c(SC(C)(C)C)c(CC(C)(C)C(=O)O)n2Cc1ccc(Cl)cc1`, the inhibition runs as follows: under setting [1], 70.4% (active); (mutant strain inhibition) 23.5%.

Turning to `Fc1ccc(N2N=C(c3cccs3)CC2c2ccco2)c(F)c1` (centres undefined), the inhibition is 70.8% (active) under setting [1] and 10.1% (mutant strain inhibition).

With `CC(C)CC(CO)N1CCN(C(=O)c2ccc(Cl)cc2Cl)CCC1=O` (centres undefined), the inhibition under setting [1] was -10.3% (inactive) and the inhibition (mutant strain inhibition) was 1.82%.

As to `Cc1cc([N+](=O)[O-])nn1CCCC(=O)Nc1cccnc1Cl`, the inhibition was -5.91% (inactive) under setting [1] and -23.5% (mutant strain inhibition).

Regarding `CC1CN(/C=C/C(=O)C(F)(F)F)CC(C)O1` (centres undefined), the inhibition under setting [1] is -25.3% (inactive) and the inhibition (mutant strain inhibition) was 4.39%.

As for `CN(C)CCCN1C(=O)CSC1c1ccc([N+](=O)[O-])cc1` (centres undefined), the inhibition under setting [1] is -4.48% (inactive) and the inhibition (mutant strain inhibition) stood at 1.39%.

On to `O=C(CCN1C(=O)c2ccccc2C1=O)Nc1ccncc1`, for which the inhibition was 2.36% (inactive) under setting [1] and -2.76% (mutant strain inhibition).

For `CCn1c(SCC(=O)Nc2nc3ccc(OC)cc3s2)nnc1-c1ccoc1C`, the inhibition by setting is: under setting [1], 42% (inactive); (mutant strain inhibition) 9.68%.

Turning to `CC(C)CN1CCNC(=O)C1CC(=O)N(C)CC1CCOCC1` (centres undefined), the inhibition was -4.62% (inactive) under setting [1] and -8.09% (mutant strain inhibition).

Consider `CSC1=N/C(=C\C=C\c2cccs2)C(=O)S1`, for which the inhibition is 70.3% (active) under setting [1] and 37.4% (mutant strain inhibition).

For the compound `Cc1ccc(Cl)cc1NC(=S)N(CCN(C)C)Cc1cccs1`, the inhibition under setting [1] is 3.98% (inactive) and the inhibition (mutant strain inhibition) is 13.3%.

Regarding `CCN(c1ccc2c(c1)OCO2)S(=O)(=O)c1cc(Br)cc2c1N(C(=O)C1CC1)CC2`, the inhibition is, setting by setting: under setting [1], 82.3% (active); (mutant strain inhibition) 13.7%.
